The text below walks through data of PubChem BioAssay (NCI).

Test systems include T-47D breast; BT-549 breast; MDA-MB-435 melanoma; SW-620 colon; MCF7 breast; HCT-116 colon; HCC-2998 colon; KM12 colon.
What all share (assay): NCI-60 one-dose screen, 48 h (100 = growth as untreated, 0 = no growth, -100 = all killed)
Conditions in all cases: 10 µM unless noted

Compounds without any hit were thinned out: in the full panel of roughly 83,000, 20% have a hit.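 Negative percent growth values reflect cell death: -40 means 40% of the cells present at the start died, and -100 means all died.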 Values without a mark were called inactive. The source made the active and inactive calls. How the source made its calls: active means growth percent below 10; inactive means the rest.

Consider `CCc1ccccc1NC(=O)/C(C#N)=C/c1ccc(OC)cc1`, for which the growth was 88.7% in the assay with T-47D breast; 112% in the assay with BT-549 breast; 110% in the assay with MDA-MB-435 melanoma; 94.4% in the assay with SW-620 colon; 106% in the assay on MCF7 breast; 89.1% with HCT-116 colon. Moreover, the values for the growth in the assay on HCC-2998 colon and in the assay with KM12 colon were 98.1% and 91.4%, respectively.
For the compound `COc1c(CCC[P+](c2ccccc2)(c2ccccc2)c2ccccc2)cc2c(c1OC)OCO2`, the growth is 2.54% (active) in the assay on T-47D breast; 11.5% in the assay on BT-549 breast; 2.57% (active) with MDA-MB-435 melanoma; 13.1% with SW-620 colon; 2.19% (active) with MCF7 breast; 5.97% (active) in the assay with HCT-116 colon. The growth with HCC-2998 colon is 24.1%; in the assay on KM12 colon, 4.98% (active).
For the compound `CN(C)c1ccc(-c2ccc3[nH]c(=O)nc(-c4ccccc4)c3c2)cn1`, the growth was 61% with T-47D breast; 41.9% with BT-549 breast; -11.9% (active) with MDA-MB-435 melanoma; 24.5% in the assay on SW-620 colon; 25.9% with MCF7 breast; 16.4% in the assay on HCT-116 colon. In addition, the growth is 66.3% in the assay with HCC-2998 colon and 19.8% with KM12 colon.
As to `O=C(O)c1ccc2c(c1)CCC2`, the growth with T-47D breast is 106%; in the assay on BT-549 breast, 96.6%; with MDA-MB-435 melanoma, 115%; in the assay with SW-620 colon, 108%; with MCF7 breast, 100%; in the assay with HCT-116 colon, 105%. The growth with HCC-2998 colon was 115%; with KM12 colon, 113%.
Turning to `N#C/C(=C\c1ccc(Br)cc1)n1nnc2cc(F)c(F)cc21`, the growth is -1.87% (active) with T-47D breast; 22.2% in the assay on BT-549 breast; 4.75% (active) in the assay on MDA-MB-435 melanoma; 13.2% with SW-620 colon; 14% with MCF7 breast; 15.3% in the assay on HCT-116 colon. The growth in the assay with HCC-2998 colon is 40%; with KM12 colon, 10.3%.
`O=[N+]([O-])c1ccc(Sc2cccc[n+]2[O-])c2nonc12`: the growth is 54.9% in the assay with T-47D breast; 109% in the assay on BT-549 breast; 97.9% in the assay on MDA-MB-435 melanoma; 23.5% in the assay with SW-620 colon; 25.5% with MCF7 breast; 2.05% (active) with HCT-116 colon. The growth in the assay on HCC-2998 colon is 98.4%; with KM12 colon, 68.6%.
In the case of `COc1ccc2[nH]c(O)c(/C=c3/cc4c(c(-c5ccc(F)c(OC)c5)n3)=Nc3ccccc3-4)c2c1`, the growth with T-47D breast was 89.6%; in the assay on BT-549 breast it was 84.1%; in the assay on MDA-MB-435 melanoma, 6.77% (active); in the assay on SW-620 colon, -23.2% (active); with MCF7 breast, 1.29% (active); in the assay with HCT-116 colon, -91% (active). The growth in the assay with HCC-2998 colon was -0.339% (active); with KM12 colon, 13.1%.
On to `CN(C)CCC=C1c2ccccc2C(C)(C)c2ccccc21`, for which the growth with T-47D breast is 81%; with BT-549 breast it was 94.5%; in the assay on MDA-MB-435 melanoma, 66.9%; with SW-620 colon, 86%; in the assay on MCF7 breast it was 81.2%; in the assay with HCT-116 colon it was 53.1%. Moreover, the growth in the assay on HCC-2998 colon is 10.4%; in the assay on KM12 colon, 76.9%.
For the compound `COc1ccc(/C=N/C2=C(C#N)C(c3ccc(OC)cc3)c3ccc4ccccc4c3O2)cc1` (centres undefined), the growth with T-47D breast is 73.6%; in the assay on BT-549 breast, 84%; in the assay with MDA-MB-435 melanoma it was -10.9% (active); in the assay with SW-620 colon it was 43.3%; with MCF7 breast it was 34.4%; with HCT-116 colon, 71.7%. Moreover, the growth with HCC-2998 colon was 97.4%; with KM12 colon, 59.4%.
On to `Cc1nn(-c2ccccc2)c2nc3c(c(-c4ccc(Cl)cc4)c12)CNC1(CCSCC1)N3`, for which the growth in the assay on T-47D breast was 84.3%; in the assay on BT-549 breast, 109%; in the assay with MDA-MB-435 melanoma it was 99.8%; with SW-620 colon it was 92.8%; in the assay on MCF7 breast it was 93%; in the assay on HCT-116 colon, 90.7%. Moreover, the growth is 101% in the assay with HCC-2998 colon and 98.3% in the assay on KM12 colon.
For the compound `CCCCCc1nc2c(c3c1CCCC3)CCCC2`, the growth was 71.9% in the assay on T-47D breast; 115% in the assay on BT-549 breast; 99.7% with MDA-MB-435 melanoma; 89.9% in the assay with SW-620 colon; 66.9% with MCF7 breast; 48.8% in the assay with HCT-116 colon. The growth in the assay with HCC-2998 colon was 87.8%; with KM12 colon it was 88.3%.
As for `Cc1ccc(/C=C/c2c(C(=O)/C=C/c3ccc(Cl)cc3)c(C)nc3ccccc23)cc1`, the growth in the assay on T-47D breast is 1.89% (active); with BT-549 breast, -10.4% (active); in the assay with MDA-MB-435 melanoma, -47.5% (active); in the assay with SW-620 colon, -33.1% (active); in the assay with MCF7 breast, 12.8%; in the assay with HCT-116 colon, -59.6% (active). Further, the growth with HCC-2998 colon was -82.1% (active); with KM12 colon it was -24.9% (active).
As to `Cc1cc(NCc2cc(Nc3ccnc4cc(Cl)ccc34)ccc2F)nc(Cl)n1`, the growth with T-47D breast is 28%; in the assay with BT-549 breast, 54.6%; with MDA-MB-435 melanoma, 37%; in the assay on SW-620 colon it was 57%; in the assay with MCF7 breast, 30%; in the assay on HCT-116 colon, 30.5%. In addition, the growth in the assay on HCC-2998 colon is 63.2%; with KM12 colon, 64.7%.
